From PubChem
Tg IFNy HTS – blocks Toxoplasma gondii growth in the presence of IFN-gamma; Toxoplasma gondii growth in IFN-gamma-treated host cells; hits give low values; activity change, negative = inhibition, % (concentration not given with the values); 3.8% of 69,000 active; in the data active = activity change below about -70%, passing the limit was not always enough;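 also: host cells are HeLa cells infected with Toxoplasma gondii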
* hit, by the source's call; i = inactive; ! = repeats disagree. This excerpt belongs to a sample that is enriched for hits.

SMILES | Tg IFNy HTS
CC1COC2(CCCN(Cc3csnn3)C2)C1 (stereo not drawn) | 4.3
CNC(=O)CN1CCOCC12CCN(c1ccc(C)nn1)CC2 | -0.8
O=C(NCCC(c1ccccc1)c1ccccc1)c1cc2cccnc2n(Cc2ccc(F)cc2)c1=O | -83.3*
CCCN1CCC[C@@H]2Cc3nc(N)ncc3C[C@H]21 | 13.5
COc1ccc(CCNC(=O)c2cc3cccnc3n(Cc3ccccc3F)c2=O)cc1 | 33.4
COCC(=O)N1C[C@@H]2CCN(Cc3c(C)noc3C)C[C@H]2C1 | -6.2
CC1(C)C(=O)[C@@H]2O[C@@H]2[C@@]2(C)C1C[C@@H](O)[C@]1(C)C2CC[C@@]2(C)[C@H](c3ccoc3)OC(=O)C3OC321 (stereo partly drawn) | 4.6
Fc1ccc(C(OCCN2CCN(C/C=C/c3ccccc3)CC2)c2ccc(F)cc2)cc1 | -81.4*!
Cc1c2ccncc2c(C)c2c1[nH]c1ccccc12 | -80.4*
Cc1nc(CN2CCOCC23CCNCC3)cs1 | 9.4
CC(C)NC(=O)[C@H]1CCS(=O)(=O)[C@H]2CNC[C@@H]12 | -21.8
O=C(Nc1ccccc1Cl)c1cc2cccnc2n(Cc2ccc(F)cc2)c1=O | 46.0
O=C(NCCC1=CCCCC1)c1cc2cccnc2n(Cc2ccccc2)c1=O | -44.1
COc1cccc(CNC(=O)c2cc3cccnc3n(Cc3ccc(Cl)cc3)c2=O)c1 | -47.2
COc1ccccc1CNC(=O)c1cc2cccnc2n(Cc2ccc(F)cc2)c1=O | 92.4
N#Cc1cccc(NC2COC3(CCN(Cc4ccoc4)C3)C2)n1 (stereo not drawn) | -32.6
C[C@H]1OC(O[C@H]2[C@@H](O)CC(O[C@H]3[C@@H](O)C[C@H](O[C@H]4CC[C@]5(C)C6CC[C@]7(C)[C@@H](C8=CC(=O)OC8)[C@@H](O)C[C@]7(O)[C@@H]6CC[C@@H]5C4)O[C@@H]3C)O[C@@H]2C)C[C@H](O)C1O (stereo partly drawn) | -73.4*
CN(C)CCN1CC[C@H]2[C@@H]1CCN2C(=O)Cc1cccs1 | 7.5
CCN1C[C@]2(COC(=O)c3ccccc3N3C(=O)C[C@H](C)C3=O)CC[C@H](OC)[C@@]34[C@@H]5C[C@H]6[C@H](OC)[C@@H]5[C@](O)(C[C@@H]6OC)[C@@](O)([C@@H](OC)[C@H]23)[C@@H]14 | 13.1
CCOc1ccccc1CNC(=O)c1nc(C)n(C2CCN(C)CC2)c1C | -24.1
Cn1cccc1CN1CC2(CCN(C(=O)c3cccnc3)C2)C1 | -2.6
Cc1ccc(C2(CN3C[C@@H]4C[C@@H](C3)c3cccc(=O)n3C4)CCNCC2)nc1 | 7.0
C[C@@H]1O[C@@H](O[C@H]2C[C@@H](O)[C@]3(CO)C4C(CC[C@]3(O)C2)[C@@]2(O)CC[C@H](C3=CC(=O)OC3)[C@@]2(C)C[C@H]4O)[C@H](O)[C@H](O)[C@H]1O (stereo partly drawn) | -77.6*
CCCCCCC(C)(C)c1ccc(C2CC(O)CCC2CCCO)c(O)c1 (stereo not drawn) | -79.1*
C=CCOCc1cncc2c1CCN(S(=O)(=O)C1CC1)C2 | 1.7
SMILES | Tg IFNy HTS
COC1COC2(CCN(Cc3cnn(C)c3)C2)C1 (stereo not drawn) | 74.2
COCC(C)NC(=O)c1cc2cccnc2n(Cc2ccccc2)c1=O (stereo not drawn) | 40.9
O=C(Nc1ccc(Cl)cc1)c1cc2cccnc2n(Cc2ccc(F)cc2)c1=O | 0.5
CC(C)(O)CN1C[C@H]2CCC[C@@H](CNc3ncccn3)[C@@H]2C1 | i
O=C(Nc1cccc(F)c1)c1cc2cccnc2n(Cc2ccc(F)cc2)c1=O | 47.5
CN1CCO[C@H]2CN(S(=O)(=O)c3cccnc3)C[C@@H]2C1 | 5.2
COc1ccc(NC(=O)c2cc3cccnc3n(Cc3ccc(Cl)cc3)c2=O)cc1 | i
O=C(NC1CCCCC1)c1cc2cccnc2n(Cc2ccccc2F)c1=O | 80.7
COc1ccc(/C=C/C(=O)C2C(=O)N(C)C34CCCC3C2c2ccccc2O4)cc1 (stereo not drawn) | 13.3
COc1ccc2c(c1)C1(CCN(C(=O)c3cnc4ccccc4n3)CC1)CC2CC(=O)O (stereo not drawn) | 0.8
COCc1cncc2c1CCN(S(=O)(=O)c1cn(C)cn1)C2 | -16.6
Oc1ccc2c3c1OC1c4c(c5ccccc5n4Cc4ccccc4)CC4(O)C(C2)N(CC2CC2)CCC314 (stereo not drawn) | -52.2
Cc1ccc2c(n1)N(CCn1cccn1)CCN(c1ccccn1)C2 | 51.9
O=C(NCCc1ccccc1)c1cc2cccnc2n(Cc2ccccc2)c1=O | 28.8
CS(=O)(=O)c1ccc(CN2CCCC(C(=O)c3ccccn3)C2)cc1 (stereo not drawn) | -25.0
Cc1ncc(CNC(=O)N(CCCl)[NH2+][O-])c(N)n1 | -55.7
COc1cccc(C(=O)Nc2ccc(Br)cc2C(=O)c2ccccc2Cl)c1 | 57.1
Cc1ccc2nc(CCNC(C)C)[nH]c2c1 | 3.7
COC(=O)C[C@@](O)(CCC(C)(C)O)C(=O)O[C@@H]1C(OC)=C[C@]23CCCN2CCc2cc4c(cc2[C@@H]13)OCO4 | -83.9*
COCCN1C2CCC1CN(c1ncccn1)C2 | 1.3
COCCN1CCc2c(CNc3ncccn3)cncc2C1 | 11.3
Cc1ccc(NC(=O)c2cc3cccnc3n(Cc3ccccc3)c2=O)cc1Cl | 160.1
O=[N+]([O-])c1ccc(O)c([N+](=O)[O-])c1 | -79.4*!
c1cnc(N2CCO[C@H]3CN(Cc4cccs4)C[C@@H]32)nc1 | -71.1*
Cc1cccc(NC(=O)c2c(O)c3cccnc3n(Cc3ccccc3)c2=O)c1 | 139.3
SMILES | Tg IFNy HTS
CN(C)c1ncc2c(c1C(=O)O)CCN(S(=O)(=O)C1CC1)C2 | 1.3
CN1C[C@@H](COCc2cccnc2)[C@]2(CCN(C(=O)N(C)C)C2)C1 | 1.1
CO[C@H]1CCN(C(=O)c2ccc(C)cn2)[C@H]2CN(CC3CC3)C[C@@H]12 | 0.5
CCCCc1ccc(NC(=O)c2cc3cccnc3n(Cc3ccc(Cl)cc3)c2=O)cc1 | 21.7
CN1C(=O)COc2c(C(=O)NC3CN4CCC3CC4)cc(Cl)cc21 (stereo not drawn) | 10.1
COC1C(O)CC(OC2C(O)CC(OC3C(O)CC(OC4CCC5(C)C(CCC6[C@@H]5CC(O)C5(C)C(C7=CC(=O)OC7)CCC65O)C4)OC3C)OC2C)OC1C (stereo partly drawn) | -77.0*
COc1ccc(CNC(=O)c2cc3cccnc3n(Cc3ccccc3)c2=O)cc1 | -74.0*
COc1cccc(NC(=O)c2cc3cccnc3n(Cc3ccc(Cl)cc3)c2=O)c1 | 229.7
O=C(N[C@H]1c2ccccc2[C@@H]2CNC[C@H]21)c1ccncc1 | -2.5
COCCN1CC[C@H]2OCC[C@@H](C(=O)NCc3cccnc3)[C@@H]2C1 | 68.9
CN(Cc1ccco1)C(=O)c1cn(Cc2ccccn2)cc(C(=O)NC2CCCCCCC2)c1=O | -9.4
COc1ccccc1NC(=O)c1cc2cccnc2n(Cc2ccc(Cl)cc2)c1=O | 34.6
CC(C)N1CCO[C@H]2CN(C(=O)N(C)C)C[C@@H]21 | 23.7
CC(C)[C@]12O[C@H]1[C@@H]1O[C@]13[C@]1(O[C@H]1C[C@H]1C4=C(CC[C@@]13C)C(=O)OC4)[C@@H]2O | -82.9*
CN1CCO[C@@H]2CN(Cc3ccc4ccccc4n3)C[C@H]2C1 | 9.0
